Consider 81 compounds from PubChem BioAssay AID651800 (The Scripps Research Institute Molecular Screening Center, 2012).

For orientation: inhibition means the relative decrease from the control value, in per cent.

Among all 360,000 compounds or so, about 1,300 (0.36%) were called active. This excerpt belongs to a sample that is enriched for actives. Values without a mark were called inactive. No stated cut-off is given here; in the data, active means inhibition above about 19%; inactive means the rest.

The assay has as its system T-cell receptor (TCR). Briefly: inhibitors of human TCR-CD3 interaction, primary screen, biochemical, fluorescence, TAMRA-labeled TCR probe (AID 651800).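 Further: recombinant mutant TCR 2C K166C tagged with TAMRA read by polarization; 0% = receptor in buffer alone and 100% = receptor with positive control.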 The settings on record: at 9.4 µM, hits give high values.
Regarding `Cc1cc(C(=O)CCC(=O)NNC(=O)c2ccccc2O)c(C)s1`, the inhibition is 25.6% (active).
Regarding `Nc1[nH]c(C(=O)c2ccc(Br)cc2)c(-c2ccc3c(c2)OCO3)c1C(=O)NCCc1c[nH]c2ccccc12`, the inhibition is -5.65%.
In the case of `COc1ccc(-c2ccc3c(n2)CCCN3S(=O)(=O)c2ccc(C)cc2)cc1`, the inhibition is -3.11%.
`CSc1ccc(/C=N/NC(=O)c2cccc(Cl)c2)cc1`: the inhibition is -1.56%.
For the compound `Cc1ccc(CCC(=O)Nc2ncc(Cc3cc(Cl)ccc3Cl)s2)o1`, the inhibition was -1.49%.
For the compound `Cc1ccc(O)c(/C=N/NC(=O)COc2ccc3c(C)cc(=O)oc3c2)c1`, the inhibition was 35% (active).
On to `C=CC[C@]12C[C@@]3(O[C@H](c4ccc(C(F)(F)F)cc4)N=C3C[C@H](c3ccc(OC)cc3)[C@H]1C)N(C1CCN(Cc3ccccc3)CC1)C2=O`, for which the inhibition was 3.26%.
On to `COc1ccccc1C(=O)NCC(=O)OCC(=O)NNC(=O)c1ccc(Br)cc1`, for which the inhibition was 7.36%.
Under `CC12CCC(C(=O)N(NC(=O)c3ccccc3O)C1=O)C2(C)C` (stereo unspecified) stands 33.6% (active).
As to `O=C(CN1CCN(c2ccc(O)cc2)CC1)NC1CCCc2ccccc21` (stereo unspecified), the inhibition is -3.37%.
As for `COc1ccccc1C(=O)NNC(=O)CCN1C(=O)/C(=C\c2ccccc2)SC1=S`, the inhibition was 23.9% (active).
Under `CCOC(=O)Cn1c2c(n(-c3ccc(F)cc3)c1=O)C=C(c1ccccc1)[C@@H](C)C(C(=O)N(C)C1CCCCC1)=C2` stands 5.23%.
Under `CCCCOCC1CN(CCCC)S(=O)(=O)c2c(Oc3ccc(F)cc3)cccc2O1` (stereo unspecified) stands 0.77%; under `OC(c1ccccc1)(c1ccccc1)C1CCN(CCCOc2ccc(-c3ccsc3)cc2)CC1`, 2.16%.
Consider `Cc1cc(OC(=O)NCCc2ccc(F)cc2)ccc1F`, for which the inhibition is 1.4%.
For the compound `COC(=O)c1ccc(CN2C(=O)[C@]3(OCCC=C[C@H]3C)c3c(Br)cccc32)cc1`, the inhibition is -2.86%.
The figure for `COCCNC(=O)COc1ccc(N(C)S(=O)(=O)c2ccc3ccccc3c2)cc1` is -0.41%; for `COc1cccc(CNC(=O)[C@H]2CCCN2C(=O)[C@H]2CCCN2C(=O)c2cc(F)cc(F)c2)c1` it is -6.91%; for `C=CC1=CCN(S(=O)(=O)C(C)(C)C)[C@@H]1CCO` it is 5.24%.
For `CC[C@H](NC(=O)[C@H](Cc1ccccc1)NC(=O)[C@H]1O[C@@H](n2cnc3c(=O)[nH]c(N)nc32)[C@H](O)[C@@H]1O)c1ccccc1`, the inhibition is 1.67%.
With `Cc1cc(=O)n2[nH]c(-c3sccc3-n3c(C)ccc3C)cc2n1`, the inhibition is -6.69%.
Under `CN(C(=O)COC(=O)c1cc(-c2ccco2)nc2ccccc12)C1CCS(=O)(=O)C1` (stereo unspecified) stands 30.6% (active); under `COC(=O)C1=C(C)N(Cc2ccccc2C(F)(F)F)C(=NCC2CC2)NC1c1cccc(Cl)c1` (stereo unspecified), 5.09%.
Take `COC(=O)c1cc2c(c3c4cc(F)ccc4n(S(=O)(=O)c4ccccc4)c13)C(=O)N(Cc1ccccc1OC)C2`: the inhibition was 2.91%.
Under `CSc1ccc(Oc2cccc3c2S(=O)(=O)N([C@H](C)c2ccccc2)C[C@@H](COCc2ccccc2)O3)cc1C` stands 11.5%.
As to `CNC(=S)NNC(=O)c1cccn(Cc2ccccc2)c1=O`, the inhibition is 45.4% (active).
Regarding `CN1CCCc2nc(-c3ccccc3)ccc21`, the inhibition is 3.5%.
Regarding `C[C@H]1[C@H](c2ccccc2)Oc2cc(Br)ccc2S(=O)(=O)N1Cc1cccc(F)c1`, the inhibition is 2.14%.
Turning to `CCc1ccc(C2=CC(=O)CC(C)(C)C2=O)cc1`, the inhibition is -0.75%.
As for `CC(C)[C@H]1COCCS(=O)(=O)N1Cc1ccccc1-c1cccc2c1sc1ccccc12`, the inhibition is -8.35%.
For the compound `COC(=O)C1=C(C)N(Cc2ccc(F)cc2)C(=S)NC1c1cccc(Cl)c1` (stereo unspecified), the inhibition was 3%.
The figure for `CC(C)(C)n1nc(C2CC2)c(Br)c1NC(=O)c1ccccc1F` is -0.36%; for `COc1ccc(N2CCN(C(=O)COc3ccc4c(C)cc(=O)oc4c3)CC2)cc1` it is 4.22%.
Turning to `CN(C)c1ccc(N/C=C/C(=O)C(F)(F)F)cc1`, the inhibition was 20.8% (active).
With `O=S(=O)(O)c1cc2onnc2c2ccccc12`, the inhibition was 28.6% (active).
Consider `COC(=O)[C@]12C[C@H](CC(=O)NCCCCc3ccccc3)C(=O)N(Cc3ccc4c(c3)OCO4)C1=C[C@H](C(C)(C)C)O[C@@H]2C`, for which the inhibition is -0.56%.
The figure for `COCCCNC(=S)NNC(=O)C(O)(c1ccccc1)c1ccccc1` is 24.9% (active).
`CCCCCCCCN1C(=O)[C@@H](CC(=O)NCc2ccc(C)o2)C[C@@]2(C(=O)OC)C1=C[C@H](C(C)(C)C)O[C@@H]2C`: the inhibition is 1.15%.
On to `CC[C@H](C)[C@H]1CNC(=O)C(=O)N1CC1CCN(CCc2ccc(OC)c(OC)c2)CC1`, for which the inhibition was 4.26%.
For `O=C(NCc1ccccc1)[C@H]1CCCN1C(=O)[C@H]1CCCN1C(=O)N1CCOCC1`, the inhibition is 4.79%.
Take `Cc1scc(C(=O)NNC(=S)NCc2ccccc2)c1C`: the inhibition was 3.75%.
As to `COc1ccc(/C=C/c2c(-c3cccc(C)c3)oc3ccc(-c4ccc5c(c4)OCO5)cc23)cc1`, the inhibition was -3.78%.
Turning to `NC(=O)c1ncn([C@@H]2O[C@H](C(=O)O)[C@@H](O)[C@H]2O)n1`, the inhibition is 6.54%.
Under `COc1cc(OC)cc(-c2c(-c3cccs3)c3cc(-c4ccc(OC)nc4)ccc3n2C)c1` stands -3.68%; under `Oc1ccc(N=Cc2sc3ccccc3c2Cl)cc1`, 89.3% (active).
Take `Cc1ccc(S(=O)(=O)NCCC(=O)NNC(=O)C2COc3ccccc3O2)cc1` (stereo unspecified): the inhibition was -2.9%.
Turning to `O=C(NCc1ccccc1)[C@H]1CCCN1C(=O)[C@H]1CCCN1C(=O)c1cc(F)cc(F)c1`, the inhibition was 1.6%.
`O=C(NCc1ccccc1)[C@H]1CCCN1C(=O)[C@@H]1CCCN1C(=O)c1ccc(Cl)cc1Cl`: the inhibition was 5.28%.
For the compound `Cc1[nH]nc2c1C(c1ccc(Br)cc1)NC2=O` (stereo unspecified), the inhibition was -1.49%.
Under `COc1cc(OC)cc(C(=O)NCCSCc2ccco2)c1` stands 2.08%; under `COc1ccc(NS(=O)(=O)c2cc(NC(=O)/C=C/c3cc(OC)c(OC)c(OC)c3)ccc2N2CCCCC2)cc1`, 22.8% (active); under `Cc1ccc(N)cc1CN1CCN(c2ncc(Cc3ccccc3)cn2)CC1`, 3.41%.
Under `COC(=O)C1=C(C(=O)OC)C2C=C(C(C)C)C1C(=O)C2(C)O` (stereo unspecified) stands -5.88%; under `Cn1c(=O)c(C(=O)Nc2ncccn2)c(O)c2ccccc21`, 3.65%.
For the compound `O=c1[nH]n(-c2ccc([N+](=O)[O-])cc2)c(=O)c2ccccc12`, the inhibition was 57% (active).
As to `CN(C)c1ccc(/C=N/NC(=O)C(O)c2ccc(Br)cc2)cc1` (stereo unspecified), the inhibition is 4.89%.
Consider `Cc1cc(OCCCC(=O)Nc2cc(S(=O)(=O)N3CCOCC3)ccc2N2CCOCC2)ccc1Cl`, for which the inhibition was 0.46%.
For the compound `CCCCNC(=S)NNC(=O)c1cc(C)on1`, the inhibition was 11.9%.
In the case of `N#Cc1cccc(C(=O)NCC2CCN(C(=O)C(=O)c3cc4ccccc4o3)CC2)c1`, the inhibition is 0.99%.
In the case of `Cc1ccc2nc(-c3ccc(NC(=O)CN(C)S(=O)(=O)c4ccccc4)cc3)sc2c1`, the inhibition is 8.35%.
Take `O=C(CCN1C(=O)c2ccccc2C1=O)NNC(=O)c1ccc(Cl)cc1Cl`: the inhibition is -3.56%.
The figure for `CCN(C(=O)Nc1cccc2ccccc12)c1ccccc1` is 66.9% (active).
Regarding `COCCNC(=S)N(C)[C@H]1C[C@H]2c3[nH]c4ccccc4c3CCN2C[C@H]1[C@H](C)O`, the inhibition is 10.3%.
As for `O=C(N[C@H](Cc1ccccc1)C(=O)N1CCCN(Cc2cccs2)CC1)[C@H]1O[C@@H](n2ccc(=O)[nH]c2=O)[C@H](O)[C@@H]1O`, the inhibition was -1.23%.
Regarding `CCOc1ccc(-n2c(SCC(=O)Nc3cc(C(=O)O)ccc3Cl)nc3ccccc3c2=O)cc1`, the inhibition was -2.21%.
The figure for `COC(=O)c1cc2c(c3c4ccccc4n(S(=O)(=O)c4cccc(C)c4)c13)C(=O)N(Cc1ccccc1)C2` is -0.99%; for `COC(=O)c1cc(Oc2ccc(S(=O)(=O)N3CCOCC3)cc2[N+](=O)[O-])cc(C(=O)OC)c1` it is 7.58%.
On to `CC(NC(=S)Nc1ccc(S(N)(=O)=O)cc1)c1ccc2c(c1)OCO2` (stereo unspecified), for which the inhibition is -3.8%.
As for `COc1ccc(-c2c(-c3cc(OC)cc(OC)c3)n(C)c3ccc(-c4ccn[nH]4)cc23)cc1`, the inhibition was 23.9% (active).
Consider `Oc1ccc(/C=N/N(Cc2ccccc2)c2ccccc2)cc1`, for which the inhibition was 7.05%.
`O=C(NS(=O)(=O)c1cccs1)[C@H]1O[C@@H](n2ccc(=O)[nH]c2=O)[C@H](O)[C@@H]1O`: the inhibition is -0.49%.
As to `CC(C)(C)C(=O)Nc1ccc(C(=O)N/N=C/c2ccccc2OC(=O)c2ccc(Cl)cc2Cl)cc1`, the inhibition was 33.2% (active).
The figure for `COc1cccc(CNC(=O)[C@H]2CCCN2C(=O)[C@H]2CCCN2C(=O)C2CCCCC2)c1` is -0.26%; for `COC(=O)C(C(=O)OC)c1ccccc1NS(=O)(=O)c1cccc2ccccc12` it is 6.59%.
Turning to `COC(=O)Nc1nc2ccc(C(=O)C3CC3)cc2[nH]1`, the inhibition was 2.68%.
In the case of `CCc1c(-c2ccccc2OC)ncn1CCc1ccccc1OC`, the inhibition is 7.58%.
Regarding `CN1c2ccc(C=O)c3c(C=O)ccc(c23)N(C)C1(C)C`, the inhibition is 35% (active).
With `C/C=C/C=C/C(=O)O`, the inhibition was 27.1% (active).
The figure for `COC(=O)[C@]12C[C@H](CC(=O)NCc3ccc(OC)c(OC)c3)C(=O)N(Cc3ccccc3)C1=C[C@H](C(C)C)O[C@@H]2C1CC1` is 1.22%; for `COc1ccccc1C(=O)Nn1cnnc1` it is -2.57%.
Under `O=C(N[C@H](C(=O)N1CCC[C@H]1C(=O)NCCc1ccccc1Cl)c1ccccc1)c1ccccc1` stands 7.43%.
